Compound activity as filed in PubChem BioAssay.
Shown are actives, neighbours in structure and some others; about 2.8% of the full set was active somewhere.
POLH inh: blocks human DNA polymerase eta activity. AID 588591. Q9Y253. recombinant Pol eta, fluorescent DNA replication assay. 390,000 tested, 1.2% active. Potency, µM (top dose mostly 114 µM), most hits filed as inhibitors
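Pol eta at 10 nM preincubated with compounds 15 min at room temperature; reaction started with fluorescent substrate (50 nM final) and read kinetically at 0 and 10 min.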
Pol kappa inh: blocks human DNA polymerase kappa activity; Q9UBT6; purified Pol kappa, fluorescent DNA synthesis assay, 10 min; Potency, µM (doses to about 107 µM), most hits filed as inhibitors; 400,000 tested, 0.53% active; AID 588579
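10 nM Pol kappa was preincubated with compounds for 15 min at room temperature. Reaction started with 50 nM (final) substrate. Fluorescence read kinetically at 0 and 10 min.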
Pol beta inh: blocks human DNA polymerase beta activity. P06746. AID 485314. Pol beta primer extension/strand displacement, fluorescence kinetic. 340,000 tested, 1.3% active. Potency, µM (top dose mostly 114 µM), usual class: inhibitors
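Values derive from four-parameter Hill fits of normalized kinetic data: reads at 0 and 10 min following addition of 50 nM substrate to 10 nM Pol beta preincubated 15 min with compound.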
PI5P4K alpha inh: inhibitors of human PI5P4K alpha; 330,000 tested, 1.2% active; P48426; PI5P4Kalpha enzyme, ADP-Glo luminescence, 60 min; active compounds read low; max response, %; active = max response of -50% or lower; inconclusive = between -30% and -50%; inactive = -30% or higher; note: value at the top dose of about 77 µM
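Enzyme plus substrate dispensed, test compounds pinned in, then ATP (5 microM final) added. After 60 min at RT, ADP-Glo reagent 1 for 45 min and reagent 2 for 30 min preceded luminescence imaging.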
WRN inhibitor: blocks human WRN helicase; Q14191; WRN helicase unwinding, fluorescent forked duplex, kinetic; Potency, µM (titrated, usually from 114 µM), hits mostly inhibitors; 360,000 tested, 0.46% active; note: nearly all actives have a fitted effect of over 55% in size
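Fluorescence dequenching readout, ex 525 nm/em 598 nm, kinetic mode: forked duplex DNA (100 nM final) with adjacent fluorophore and quencher unwound by WRN (20 nM final) with 2 mM ATP. Compound preincubation 15 min, room temperature.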
Pol iota inh: DNA polymerase iota (human) inhibition; 390,000 tested, 1% active; Q9UNA4; Pol iota fluorescent replication assay, 10 min; Potency, µM (doses to about 115 µM), most hits filed as inhibitors
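Fluorescent replication assay read twice, at 0 min and 10 min after adding 50 nM (final) substrate. Enzyme (10 nM) and compounds were first incubated 15 min at room temperature; enzyme-free buffer wells were negative controls.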
ADP-Glo interf: counter-screen for PI5P4K inhibitors: ADP-Glo detection interference, no enzyme; shares compounds with PI5P4K alpha inh; ADP-Glo detection counter-screen, luciferase luminescence, no enzyme; Potency, µM (top dose mostly 76.9 µM), actives largely listed as inhibitors; 1,100 tested, under 10 active; AID 743285
A number is an active result; [ ] = remark or other dose. Unless noted, calls come from the whole dose curve; as a rule, active = well fitted curve in the direction sought with a large enough effect; inconclusive = small, poorly fitted or top-dose-only effect, or another doubt; inactive = no such curve, though single readings can be large; an effect the other way counts as inactive or inconclusive.

What do the screens show for `O=C(CCC(=O)c1cccs1)Nc1ccc(N2CCCCC2)cc1`?
POLH inh: 89µM; Pol kappa inh: inconclusive; Pol beta inh: inconclusive; PI5P4K alpha inh: -76; WRN inhibitor: inactive[11.6 µM]; Pol iota inh: inconclusive; ADP-Glo interf: inactive

What do the screens show for `CCN(CC)S(=O)(=O)c1ccc(C(=O)Nc2nnc(NC(=S)Nc3ccccc3)s2)cc1`?
POLH inh: inactive; Pol kappa inh: inactive; Pol beta inh: inactive; PI5P4K alpha inh: -59; WRN inhibitor: inactive; Pol iota inh: inactive; ADP-Glo interf: inactive

Results for N#CC1=C2SCN(c3ccccc3)CN2C(=O)CC1c1cccs1 (stereo not drawn) ?
POLH inh: inactive; Pol kappa inh: inactive; Pol beta inh: inconclusive; PI5P4K alpha inh: -73; WRN inhibitor: inactive; Pol iota inh: inactive; ADP-Glo interf: inactive

How did CCCN(C(=O)c1cc(-c2ccco2)nc2ccccc12)c1c(N)n(Cc2ccccc2)c(=O)[nH]c1=O do in these assays?
POLH inh: 15.8µM; Pol kappa inh: inactive; PI5P4K alpha inh: -59.0; WRN inhibitor: inconclusive; Pol iota inh: 20µM; ADP-Glo interf: inactive

Results for N#CC1=C2SCN(c3ccccc3)CN2C(=O)CC1c1ccccc1Cl (stereo not drawn) ?
POLH inh: inactive; Pol kappa inh: inactive; Pol beta inh: inactive; PI5P4K alpha inh: -82; WRN inhibitor: inactive; Pol iota inh: inactive; ADP-Glo interf: inactive

What do the screens show for `Cc1cccc(-n2c(SCC(=O)c3ccccc3)nnc2-c2ccc(Br)cc2)c1`?
POLH inh: inactive; Pol kappa inh: inactive; Pol beta inh: inactive; Pol iota inh: inactive

How did CCN1CCN(S(=O)(=O)c2ccc(OC)c(NC(=O)c3ccccc3F)c2)CC1 do in these assays?
POLH inh: inactive; Pol kappa inh: inactive; PI5P4K alpha inh: inactive; WRN inhibitor: inactive; Pol iota inh: inactive

Results for COc1cc(-c2coc3cc(OCc4ccccc4)c(OC)c(O)c3c2=O)cc(O)c1OC ?
Pol kappa inh: inactive

What do the screens show for `Fc1ccc(/C=N/Nc2nccnc2Cl)cc1`?
POLH inh: inactive; Pol kappa inh: inactive; Pol beta inh: inactive; PI5P4K alpha inh: inactive; WRN inhibitor: inactive; Pol iota inh: inactive

What do the screens show for `Cc1nn(-c2ccccc2)c(C)c1/C=N/NC(=O)c1cc(-c2ccc(Cl)s2)[nH]n1`?
POLH inh: inactive; Pol kappa inh: inactive; Pol beta inh: inactive; WRN inhibitor: inactive; Pol iota inh: inactive

How did O=[N+]([O-])c1cccc(-c2ccc(/C=N/NC(=S)Nc3ccccc3)o2)c1 do in these assays?
POLH inh: inactive; Pol kappa inh: inactive; Pol beta inh: inactive; PI5P4K alpha inh: inactive; WRN inhibitor: inactive; Pol iota inh: inactive

How did O=c1cc2c(c(-c3ccccc3)n1Cc1ccccc1)[C@@H](CCO)NC2 do in these assays?
POLH inh: inactive; Pol kappa inh: inactive; PI5P4K alpha inh: inactive; WRN inhibitor: inactive; Pol iota inh: inactive

Results for CC1CCN(C(=O)COC(=O)c2cc(Cl)c3c(c2)OCO3)CC1 ?
POLH inh: inconclusive; Pol kappa inh: inactive; PI5P4K alpha inh: inactive; WRN inhibitor: inactive; Pol iota inh: inactive

How did CCCn1c(N)c(N(CCOC)C(=O)c2cc(-c3ccco3)nc3ccccc23)c(=O)[nH]c1=O do in these assays?
POLH inh: inconclusive; Pol kappa inh: inactive; Pol beta inh: 45µM; PI5P4K alpha inh: -52; WRN inhibitor: inactive; Pol iota inh: 56µM; ADP-Glo interf: inactive

How did COc1ccccc1CNc1nc(Nc2cccc(-c3cnco3)c2)c2sccc2n1 do in these assays?
WRN inhibitor: inactive; ADP-Glo interf: inactive

How did COc1ccc(OC)c(NC(=O)CN(Cc2ccc(F)cc2)C2CCCCC2)c1 do in these assays?
POLH inh: inactive; Pol kappa inh: inactive; Pol beta inh: inactive; PI5P4K alpha inh: -58; WRN inhibitor: inactive; Pol iota inh: inactive; ADP-Glo interf: inactive
